Measurements: PubChem BioAssay AID1159580 (chemical genetic matrix, 2015)
“And” between values parts separate entries of the source, which are not always exact repeats. Equal entries are not always repeated. In all, about 5,500 compounds went through this assay and about 2,000 (36%) were called active. Not shown: some 18% with an inconclusive outcome. Cut-off read from the data, not from the text of the source: active = normalized growth mostly below about 0.91 (no sharp cut-off); inconclusive = no clear call, values can overlap the other calls; inactive = mostly above about 0.92. This is one part of the list.

Experiment: chemical genetic growth profiling, strain panel (AID 1159580);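 note: tested at 20 µM; growth read once vehicle control cultures reached saturation at 30 °C; 1 = growth at the plate median or of vehicle wells; lower values mean less growth of the strain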
Conditions: S. cerevisiae deletion strains, growth OD

Measured: normalized growth

NCC(=O)c1ccccc1
inactive: locus YAL013W, strain DEP1, hits give low values 1.02 | locus YAL021C, strain ccr4, hits give low values 1.02 | locus YAL026C, strain drs2, hits give low values 1.01 | locus YAL030W, strain snc1, hits give low values 1 | locus YBL061C, strain skt5, hits give low values 0.995 | locus YBR009C, strain hhf1, hits give low values 0.999 | locus YBR021W, strain FUR4, hits give low values 1.02 | locus YBR023C, strain chs3, hits give low values 1 | locus YBR171W, strain sec66, hits give low values 1 | locus YBR229C, strain ROT2, hits give low values 1.01 | locus YBR231C, strain swc5, hits give low values 0.998 | locus YBR279W, strain paf1, hits give low values 1.01 | locus YCL011C, strain gbp2, hits give low values 1.01 | locus YCL016C, strain dcc1, hits give low values 1 | locus YCL029C, strain bik1, hits give low values 0.998 | locus YCL061C, strain MRC1, hits give low values 0.996 | locus YCL069W, strain vba3, hits give low values 0.997 | locus YCR088W, strain abp1, hits give low values 1 | locus YDL005C, strain med2, hits give low values 0.984 | locus YDL035C, strain GPR1, hits give low values 1.02 | locus YDL040C, strain nat1, hits give low values 1 | locus YDL074C, strain BRE1, hits give low values 1.06 | locus YDL101C, strain DUN1, hits give low values 1.02 | locus YDL134C, strain PPH21, hits give low values 1.02 | locus YDL185W, strain tfp1, hits give low values 0.996 | locus YDL192W, strain arf1, hits give low values 0.997 | locus YDR001C, strain nth1, hits give low values 1.01 | locus YDR069C, strain doa4, hits give low values 1.02 | locus YDR101C, strain arx1, hits give low values 0.983 | locus YDR137W, strain rgp1, hits give low values 1.01 | locus YDR150W, strain NUM1, hits give low values 1.03 | locus YDR159W, strain sac3, hits give low values 0.993 | locus YDR162C, strain NBP2, hits give low values 1.04 | locus YDR195W, strain ref2 0.976 | locus YDR297W, strain sur2, hits give low values 0.989 | locus YDR318W, strain mcm21, hits give low values 0.982 | locus YDR334W, strain swr1, hits give low values 0.999 | locus YDR335W, strain msn5, hits give low values 1.01 | locus YDR388W, hits give low values 0.991 | locus YDR392W, strain spt3, hits give low values 1.02 | locus YDR502C, strain sam2, hits give low values 0.988 | locus YEL003W, strain gim4, hits give low values 1 | locus YEL037C, strain rad23, hits give low values 1 | locus YEL061C, strain CIN8 (second series), hits give low values 1.02 | locus YEL061C, strain CIN8, hits give low values 1.01 | locus YER015W, strain faa2, hits give low values 1 | locus YER016W, strain bim1, hits give low values 0.987 | locus YER110C, hits give low values 0.996 | locus YER111C, strain swi4, hits give low values 0.992 | locus YER155C, strain BEM2 (second series), hits give low values 1 | locus YER155C, strain BEM2, hits give low values 1.01 | locus YER167W, strain BCK2, hits give low values 1.02 | locus YFR010W, strain ubp6, hits give low values 0.999 | locus YGL078C, strain dbp3, hits give low values 0.994 | locus YGL086W, strain mad1, hits give low values 1 | locus YGL167C, strain pmr1, hits give low values 0.997 | locus YGL173C, strain kem1, hits give low values 0.998 | locus YGL227W, strain vid30, hits give low values 1.01 | locus YGL240W, strain doc1, hits give low values 1.02 | locus YGL248W, strain PDE1, hits give low values 1.02 | locus YGL253W, strain hxk2, hits give low values 1.02 | locus YGR078C, strain PAC10, hits give low values 1.02 | locus YGR135W, strain pre9, hits give low values 0.994 | locus YGR229C, strain SMI1, hits give low values 1.03 | locus YGR252W, strain gcn5, hits give low values 0.964 | locus YHR013C, strain ard1, hits give low values 0.979 | locus YHR027C, strain rpn1, hits give low values 1.02 | locus YHR030C, strain SLT2, hits give low values 1.01 and 1.02 | locus YHR079C, strain IRE1 (second series), hits give low values 0.996 | locus YHR079C, strain IRE1, hits give low values 1.03 | locus YHR094C, strain hxt1, hits give low values 0.988 | locus YHR129C, strain ARP1, hits give low values 1.01 | locus YHR142W, strain chs7, hits give low values 1.01 | locus YHR200W, strain rpn10, hits give low values 0.988 | locus YIL066C, strain RNR3, hits give low values 1.02 | locus YIL073C, strain SPO22, hits give low values 0.951 | locus YIL125W, strain kgd1, hits give low values 1 | locus YIR030C, strain dcg1, hits give low values 0.992 | locus YJL092W, strain hpr5, hits give low values 1 | locus YJL095W, strain BCK1 (second series), hits give low values 0.999 | locus YJL095W, strain BCK1, hits give low values 1.05 and 1.03 | locus YJL115W, strain asf1, hits give low values 1 | locus YJL129C, strain trk1, hits give low values 1 | locus YJL134W, strain LCB3, hits give low values 1.01 | locus YJL154C, strain vps35, hits give low values 1 | locus YJL164C, strain tpk1, hits give low values 0.996 | locus YJL166W, strain qcr8, hits give low values 1.02 | locus YJL168C, strain set2, hits give low values 0.994 | locus YJL187C, strain SWE1 (second series), hits give low values 1.02 | locus YJR043C, strain POL32, hits give low values 1 | locus YJR066W, strain TOR1, hits give low values 0.997
